# How the values were obtained:
# Details in all cases: concentration: 1 μM, replicates: in singlicate; n = 1
# SRPK1 = tested on: SRPK1
# SRPK2 = tested on: SRPK2
# SRPK3 = tested on: SRPK3
# STK16 = tested on: STK16
# STK33 = tested on: STK33
# STK35 = tested on: STK35
# STK36 = tested on: STK36
# STK39 = tested on: STK39
# SYK = tested on: SYK
# SgK110 = tested on: SgK110
# TAK1 = tested on: T1, TAK1
# T1 construct: gene MAP3K7
# TAOK1 = tested on: TAOK1
# TAOK2 = tested on: TAOK2
# TAOK3 = tested on: TAOK3
# TBK1 = tested on: TBK1
# TEC = tested on: TEC
# TESK1 = tested on: TESK1
# TGFBR1 = tested on: TGFBR1
# TGFBR2 = tested on: TGFBR2
# TIE1 = tested on: TIE1
# 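Also: KINOMEscan kinase panel screen.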
SMILES,%Inh (SRPK1) [%],%Inh (SRPK2) [%],%Inh (SRPK3) [%],%Inh (STK16) [%],%Inh (STK33) [%],%Inh (STK35) [%],%Inh (STK36) [%],%Inh (STK39) [%],%Inh (SYK) [%],%Inh (SgK110) [%],%Inh (TAK1) [%],%Inh (TAOK1) [%],%Inh (TAOK2) [%],%Inh (TAOK3) [%],%Inh (TBK1) [%],%Inh (TEC) [%],%Inh (TESK1) [%],%Inh (TGFBR1) [%],%Inh (TGFBR2) [%],%Inh (TIE1) [%]
COc1cc(OC)cc(-c2cc3cnc(N)nc3nc2NC(=O)NC(C)(C)C)c1,47,0,0,0,0,0,0,0,0,0,42,0,0,0,0,0,13,0,7,33
CCS(=O)c1ccc(-c2coc3ccc(-c4nnc(C)o4)cc23)cc1 (stereo not shown),0,0,5,22,0,0,2,28,13,5,21,0,0,0,2,0,0,4,9,0
CC(C)(C)c1ccc(C(=O)Nc2cn3cc(-c4ccccc4)ccc3n2)cc1,0,3,0,0,3,47,8,0,0,0,0,0,4,0,38,19,8,0,8,0
COc1ccc(Nc2nccc(N3CCC(NS(=O)(=O)c4ccc(NC(C)=O)cc4)C3)n2)cc1 (stereo not shown) [GSK1379729],35,0,63,19,10,14,3,2,35,4,0,2,0,2,11,3,16,7,7,20
O=C(Nc1ccc2c(c1)OCO2)NC1CCN(c2ccnc(NCc3ccc(F)cc3)n2)CC1 [GSK1379859],28,0,0,7,0,0,0,0,16,0,0,0,0,2,2,0,0,0,0,0
Cc1nc(N(C)[C@H]2CN(C(=O)CC#N)CC[C@H]2C)c2cc[nH]c2n1,26,0,1,0,0,0,0,0,0,0,6,10,0,0,0,4,0,0,0,1
Fc1cccc(CSc2nnc(-c3ccc4c(c3)CCO4)o2)c1,1,0,16,0,6,0,16,16,0,13,32,0,0,0,19,20,0,11,28,8
O=C(NCCNc1ccnc(Nc2ccc(F)cc2)n1)Nc1ccc2c(c1)OCO2 [GSK1379882],17,24,0,23,0,0,0,12,0,0,0,0,0,0,30,4,96.3,0,0,0
CCc1nc(-c2cccc(C)c2)c(-c2ccncc2)s1,0,0,15,23,0,0,15,0,23,0,0,0,14,0,35,0,0,0,13,0
COc1cccc(C2=C(N(C)c3ccccc3)C(=O)NC2=O)c1 [SB-334865],0,7,0,22,0,0,0,7,9,0,0,0,0,0,3,2,24,29,10,0
O=C(Nc1n[nH]c2nc(-c3ccccc3)c(Cl)cc12)C1CC1 [SB-734909],0,27,15,1,0,32,6,0,0,23,8,0,0,0,38,0,6,0,0,0
O=C(NCc1cccs1)c1cc(C(=O)c2c(Cl)cccc2Cl)c[nH]1 [GW823670],0,0,0,0,0,0,10,0,6,14,0,0,7,0,6,0,0,27,0,8
O=c1cc(N2CCOCC2)nc2n(Cc3ccc(F)c(Cl)c3)ccn12 [GSK2297099],0,0,0,24,0,0,0,0,7,8,2,0,0,0,17,12,12,35,0,0
COc1cc2ncn(-c3cc(OCc4ccc(S(C)(=O)=O)cc4)c(C(N)=O)s3)c2cc1OC [GW869979],25,0,13,2,27,0,0,0,0,0,0,18,0,0,34,12,0,0,0,0
COc1cc2ncn(-c3cc(OCc4ccncc4)c(C(N)=O)s3)c2cc1OC [GSK336313],23,0,0,25,0,0,0,4,26,0,0,0,0,0,19,6,0,5,0,100
Cc1ccccc1COc1cc(-n2cnc3cc(Cl)ccc32)sc1C(N)=O [GW813349],10,34,10,0,30,0,30,0,9,0,0,0,3,0,22,0,7,28,0,11
CCC(=O)c1c(-c2ccccc2)c2cc(Cl)ccc2c(=O)n1Cc1cc(C(=O)NC2CC2)n(C)n1,0,19,0,6,0,51,0,13,0,11,3,0,0,0,0,2,23,8,0,6
Cc1ccc(Oc2ccc(Nc3ncnc4cc[nH]c34)cc2C)cn1,0,0,0,27,0,0,13,15,11,0,30,0,0,0,30,6,13,2,0,0
CN(C)c1cc(-c2ccc3c(N)n[nH]c3c2)nc(N)n1 [GSK2219329],0,0,0,0,0,0,0,0,17,0,0,0,0,0,9,1,76,–,0,0
COc1ccc(-n2cnc3c(N)ncnc32)cc1 [SKF-97236],28,0,15,38,20,0,0,0,18,0,30,20,1,21,9,0,3,0,23,23
CCn1c(-c2ccoc2)nc2cnccc21 [SB-733887],41,18,0,1,0,0,0,0,26,0,91.4,0,0,0,12,16,29,0,0,0
COc1ccc(-c2cc3c(C)nc(N)nc3n([C@H]3CC[C@H](O)CC3)c2=O)cn1,21,0,0,0,0,0,0,0,0,0,21,0,0,0,90,0,7,0,6,0

# From publication PMC5540273 (PLoS ONE, 2017)
